DRD3 agonist – agonists of human D3 dopamine receptor; max activation, %; 410,000 compounds, 0.58% hits; D3R DiscoveRx beta-arrestin cells, luminescence, 90 min; AID 652048; in the data active means max activation above about 30%
Target sequence (P35462 whole entry, looked up): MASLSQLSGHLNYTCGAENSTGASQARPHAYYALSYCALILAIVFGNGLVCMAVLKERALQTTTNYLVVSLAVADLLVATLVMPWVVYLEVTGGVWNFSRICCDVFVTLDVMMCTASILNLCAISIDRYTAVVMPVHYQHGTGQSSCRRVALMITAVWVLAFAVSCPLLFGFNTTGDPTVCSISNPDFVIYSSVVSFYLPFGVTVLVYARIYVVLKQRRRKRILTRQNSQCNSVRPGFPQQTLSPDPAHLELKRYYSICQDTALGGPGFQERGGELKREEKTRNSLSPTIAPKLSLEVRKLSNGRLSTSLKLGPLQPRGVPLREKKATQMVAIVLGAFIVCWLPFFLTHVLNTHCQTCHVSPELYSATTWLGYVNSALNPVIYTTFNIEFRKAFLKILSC
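Agonist-mode cell screen: cells plated at 1500/well and incubated overnight at 37 °C, then exposed to library compounds for 90 min at 37 °C. Detection reagent was added for 30–60 min at room temperature, and luminescence was read.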
TDP1 cell CPT – DT40-hTDP1 cell growth loss with CPT. chicken DT40 Tdp1-/-;hTDP1 cells + 20 nM CPT, ATP luminescence, 48 h. Potency, µM (top dose mostly 46.2 µM), hits mostly inhibitors. 420,000 compounds, 12% hits; further: nearly all actives have a fitted effect of over 55% in size
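Cell growth measured by CellTiter-Glo luminescence after a minimum 48 h, 37 C compound exposure with 20 nM CPT in Tdp1-knockout DT40 cells stably expressing hTDP1, seeded 400/well; qHTS titration format.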
IL-1B inflam inh – blocks inflammasome-driven IL-1 beta release; THP-1 LPS/ATP IL-1B secretion, AlphaLISA, 16 h; stronger effect = lower value; activity change, % at 57.5 µM; 360,000 compounds, 4.7% hits; AID 743279; in the data active means activity change below about -50%; inconclusive means mostly about -30% to -49%
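THP-1 cells pretreated 1 hr with compounds (up to 57.5 uM final), then stimulated with LPS (250 ng/mL final) plus ATP (1.25 mM final); secreted IL-1B measured by AlphaLISA after 16 hr, decreased signal indicating inhibition.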
ClpP mod – qHTS Assay for Activators of ClpP; Potency, µM (highest dose often 57.5 µM); AID 651965, 2013; purified B. subtilis ClpP, FRET peptide cleavage, 20 min; ATP-dependent Clp protease proteolytic subunit (Bacillus subtilis (strain 168)), P80244; 340,000 compounds, 1.9% hits; active means well fitted falling curve with a large enough effect; inconclusive means small, poorly fitted or top-dose-only effect; inactive means no such curve, though single readings can be large or run the other way; further: the source files actives as falling curves though it sought activators and does not explain the sign; nearly all actives have a fitted effect of over 65% in size
Target sequence (P80244 whole entry, looked up): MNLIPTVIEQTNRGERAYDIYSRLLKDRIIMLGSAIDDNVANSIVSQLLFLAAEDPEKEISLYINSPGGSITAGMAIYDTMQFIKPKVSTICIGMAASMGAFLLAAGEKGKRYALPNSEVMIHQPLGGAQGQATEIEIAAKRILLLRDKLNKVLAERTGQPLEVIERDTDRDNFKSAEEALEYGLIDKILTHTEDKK
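FRET quenching reversal measured ClpP activation: 10 microg/mL B. subtilis ClpP at pH 8 with the FRET-FV decapeptide, read at 430 nm after 320 nm excitation. The 20-min minus 0-min signal was scaled between DMSO/no-enzyme wells and ADEP (5.8 microM final).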
TDP1 cell noCPT – qHTS for Inhibitors of human tyrosyl-DNA phosphodiesterase 1 (TDP1): qHTS in cells in absence of CPT; DT40 Tdp1-/- hTDP1 cells, no CPT, ATP luminescence, 48 h; Potency, µM (top dose mostly 46.2 µM), actives largely listed as inhibitors; 420,000 compounds, 15% hits; further: nearly all actives have a fitted effect of over 55% in size
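Seeded 400 DT40-hTDP1 cells/well (vehicle DMSO, no 20 nM CPT); pinned compounds; ≥48 hr at 37 °C; CellTiter-Glo luminescence as viability measure.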
DRD3 antagonist – blocks the human D3 dopamine receptor; P35462; D3R cells, DiscoveRx beta-arrestin luminescence, antagonist mode; stronger effect = lower value; max response, negative = inhibition, %; 360,000 compounds, 2.5% hits; in the data active means max response below about -50%; inconclusive means no clear call, values can overlap the other calls
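Cells expressing the human receptor were seeded at 1500 cells/well, incubated overnight at 37 degrees C in 5% CO2, then exposed to library compounds with dopamine controls for 90 minutes at 37 degrees C before luminescent detection.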
Hits are given with their value; – = inactive; ? = inconclusive; · = no result shown; ! = a repeat was not active. Compounds with a hit are over-represented: about 21% of the library has one in this group of screens. Unless noted, the call rests on the fitted dose curve; in most records, active means well fitted inhibition curve with a large enough effect; inconclusive means small, poorly fitted or top-dose-only effect; inactive means flat fitted curve, though single readings scatter.

SMILES | DRD3 agonist | TDP1 cell CPT | IL-1B inflam inh | ClpP mod | TDP1 cell noCPT | DRD3 antagonist
COc1ccc([C@H]2CC(=O)C=C(c3ccccc3Oc3ccccc3)C2)cc1 | – | ? | – | – | ? | –
C=C1CCC[C@]2(C)C[C@H]3OC(=O)C(CNC(C)CCCC(C)C)[C@H]3CC12 (stereo partly specified) | – | ? | -98.6 | – | 20.6µM | –
CCOC(=O)c1cccc(NC(=O)c2cncc(Br)c2)c1 | – | – | – | – | – | –
Cc1cn2c(=O)c(S(=O)(=O)NC(C)c3ccccc3)c(C)nc2s1 (stereo unspecified) | – | – | · | 32µM | – | ·
CCCC(c1nnnn1C(C)(C)CC)N(CCCO)Cc1cc2cc(C)cc(C)c2[nH]c1=O (stereo unspecified) | – | ? | – | – | ? | –
Cc1ccc2[nH]c(=O)c(CN(Cc3cccs3)Cc3nnnn3Cc3ccccc3)cc2c1 | – | – | ? | – | ? | –
CCOC(=O)N1CCC(NC(=O)c2cc3c(-c4cccc(OC)c4)nn(C)c3s2)CC1 | – | 23.1µM | – | ? | ? | –
COc1ccc(S(=O)(=O)N2CCOCC2)cc1NC(=O)c1cccc2c(=O)c(C)c(-c3ccccc3)oc12 | – | ? | – | – | 5.2µM | –
Cn1c(NC(=O)C[n+]2cc(-c3ccc(F)cc3)n3c2CCC3)cc(=O)n(C)c1=O | – | – | – | – | ? | –
Cc1ccc(N(CCC#N)C(=O)CCl)cc1C | – | ? | -97.9 | · | 7.31µM | –
COC(=O)c1ccc(N/N=C/c2cc([N+](=O)[O-])cc(OC)c2O)cc1 | – | – | – | · | – | –
Cc1ccc([N+](=O)[O-])c(OCCN2CCC(Cc3ccccc3)CC2)c1 | – | ? | -99 | – | ? | -83
CCOc1cc(-c2nnc(-c3ccco3)o2)cc(OCC)c1OCC | – | 18µM | – | 22µM | 12µM | –
CCc1cc2c(C)ccc(C)c2nc1SCC(=O)Nc1c[nH]c(=O)[nH]c1=O | – | ? | – | · | 12µM | –
COc1ccc(Cl)cc1N/C(N)=N/c1nc(C)cc(C)n1 | – | – | – | · | – | –
CCOC(=O)c1c(NC(=O)CSc2nc3ccccc3s2)sc(C)c1C | – | 16.4µM | – | – | ? | –
C[C@H](NC(=O)c1nc[nH]c1C(=O)N1CCNCC1)C(=O)OC(C)(C)C | – | – | – | – | – | –
COc1cccc(SCc2noc(C(=O)NCCCN3CCOCC3)c2C(=O)NCCCN2CCOCC2)c1 | – | – | – | – | – | ?
CCOC(=O)c1sc2ccccc2c1S(=O)(=O)N1CCN(c2ccccc2)CC1 | – | ? | · | – | ? | ·
Cc1nc(-c2cn[nH]c2)c2cc(C)oc2n1 | – | – | – | 28µM | – | –
COc1cccc(CNC(=O)Nc2cn(CC(C)C)c(=O)c3ccccc23)c1 | – | – | · | – | ? | ·
CCOc1cc(N2CCOCC2)c(OCC)cc1NC(=O)[C@H](C)N1C(=O)C2CC=CCC2C1=O (stereo partly specified) | – | – | – | · | 11.6µM | –
Cc1ccc(-n2nnc(-c3nc(-c4cccs4)no3)c2N)c(C)c1 | – | – | · | – | – | ·
COc1ccc(NC(=O)CSc2nc3ccccc3c(=O)n2CCCO)cn1 | – | – | ? | – | – | –
COC(CN(C)C(=O)C1CCCN(S(=O)(=O)c2ccc3c(c2)oc(=O)n3C)C1)OC (stereo unspecified) | – | – | – | – | – | –
SMILES | DRD3 agonist | TDP1 cell CPT | IL-1B inflam inh | ClpP mod | TDP1 cell noCPT | DRD3 antagonist
CC(C)CN(C(=O)CCC(=O)OCC(=O)N(C)c1ccccc1)c1c(N)n(CC(C)C)c(=O)[nH]c1=O | – | – | – | 28µM | – | –
Cc1ccccc1N=C1C(=O)Nc2ccccc21 | – | – | – | – | – | –
Cc1ccc2sc(N(CCCN(C)C)C(=O)c3ccc(S(=O)(=O)N(C)Cc4ccccc4)cc3)nc2c1C | – | ? | -93 | – | ? | ?
COc1ccc(C(=O)n2cnc3ccccc32)cc1[N+](=O)[O-] | – | – | – | – | – | –
CC(C)C[C@H]1CNC(=S)N1CC1CCN(CC2CCCC2)CC1 | – | – | – | – | – | ?
Cc1ccccc1OCC(=O)NCC(c1ccco1)N1CCCCC1 (stereo unspecified) | – | ? | – | – | ? | –
Cn1nnnc1SCCNCc1ccccc1OCc1ccc(Cl)cc1 | – | ? | -88.9 | – | 16.4µM | –
COc1ccc(CC(=O)NCCc2sc(-c3ccc(Cl)cc3)nc2C)cc1OC | – | ? | · | ? | 20.6µM | ·
CCCn1c(=O)n(C)c(=O)c2c(SCC(=O)NCC(c3ccccc3)N(C)C)nc(CC(C)C)nc21 (stereo unspecified) | – | 20.6µM | ? | – | 18.4µM | –
CC(C)Cn1cc(NC(=O)NCc2cccc(Cl)c2)c2ccccc2c1=O | – | 26µM | · | – | ? | ·
CC(C)C(N)c1csc(NC(=O)Nc2cccc(Cl)c2)n1 (stereo unspecified) | – | ? | ? | – | 20.6µM | –
CN(C)CCCn1c2c3ccccc3ccc2c2oc(=O)c3ccccc3c21 | – | 2.59µM | -100.0 | – | 4.61µM | –
CCC(NC(C)C)C(O)c1ccc(O)c(O)c1 (stereo unspecified) | 34! | ? | – | – | ? | –
CCOC(=O)C1=CCN(S(=O)(=O)c2ccccc2Cl)C1c1cccc(Cl)c1 (stereo unspecified) | – | ? | – | – | ? | –
Cc1cccc(NC(=O)/C(=C/c2cccc([N+](=O)[O-])c2)NC(=O)c2cccs2)c1 | – | – | – | – | 1.8µM | –
CNC(=O)C1Cc2c(-c3ccc(Cl)cc3)ccnc2O1 (stereo unspecified) | – | – | – | – | ? | -57
Cc1oc2ccc(O)cc2c1C(=O)c1ccc(Cl)cc1 | – | – | – | – | ? | –
O=C(Nc1ccccc1)C1CC(=O)N(Cc2ccccc2)C1 (stereo unspecified) | – | – | – | – | – | –
CCN1CCN(CCCNC(=O)Cn2c(-c3cccs3)cc3ccccc32)CC1 | – | ? | · | 10µM | ? | ·
CCOc1ccccc1Oc1c(C)oc2c(CN3CCN(CCO)CC3)c(O)ccc2c1=O | – | – | – | – | – | –
Cc1cccc(C)c1OC(=O)CSc1nnc(-c2cccs2)o1 | – | – | · | – | – | ·
O=C(CSc1cccc[n+]1[O-])NC1CCCCC1 | – | – | – | – | – | –
Cc1nn(-c2ccc(Cl)cc2)c(=O)c2c(C)noc12 | – | – | – | – | – | –
COC(=O)c1ccc(C2NC(c3ccc4c(c3)OCO4)=CC(c3ccccc3O)N2)cc1 (stereo unspecified) | · | 7.1µM | · | – | 6.3µM | ·

Compound activity: PubChem, National Center for Advancing Translational Sciences (NCATS)
